Reference: paper PMC5540273 (PLoS ONE, 2017)

Assays:
Conditions in all cases: concentration: 1 μM, replicates: in singlicate; n = 1
[1] = test system: T1, MEK2
T1 construct: gene MAP2K2

[2] = test system: T2, MEK3
T2 construct: gene MAP2K3

[3] = test system: T3, MEK4
T3 construct: gene MAP2K4

[4] = test system: T4, MEK5
T4 construct: gene MAP2K5

[5] = test system: T5, MEK6
T5 construct: gene MAP2K6

[6] = test system: MELK
[7] = test system: MERTK
[8] = test system: MET
[9] = test system: T6, MINK
T6 construct: gene MINK1

[10] = test system: MKK7
[11] = test system: MKNK1
[12] = test system: MKNK2
[13] = test system: T7, MLCK
T7 construct: gene MYLK3

[14] = test system: T8, MLK1
T8 construct: gene MAP3K9

[15] = test system: MLK2
[16] = test system: MLK3
[17] = test system: MRCKA
[18] = test system: T9, MRCKB
T9 construct: gene CDC42BPB

[19] = test system: MST1R
[20] = test system: T10, MST1
T10 construct: gene STK4
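Note: KINOMEscan kinase panel screen.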

Compound	%Inh [1] [%]	%Inh [2] [%]	%Inh [3] [%]	%Inh [4] [%]	%Inh [5] [%]	%Inh [6] [%]	%Inh [7] [%]	%Inh [8] [%]	%Inh [9] [%]	%Inh [10] [%]	%Inh [11] [%]	%Inh [12] [%]	%Inh [13] [%]	%Inh [14] [%]	%Inh [15] [%]	%Inh [16] [%]	%Inh [17] [%]	%Inh [18] [%]	%Inh [19] [%]	%Inh [20] [%]
Cn1cncc1-c1ccc2ncnc(Nc3ccc(OCc4ccccc4)cc3)c2c1 [GW320571]	0	0	35	93.7	0	15	2	11	0	15	24	27	7	8	26	20	8	17	29	14
Cc1cccc(-c2nc(C)cc(Nc3ccncc3)n2)n1 [GSK257997]	0	0	32	8	0	0	18	0	6	0	0	0	0	0	0	39	34	81	35	8
CC(=O)Nc1nc2cnc(Nc3cc(NC(=O)c4cccc(CCC#N)c4)ccc3C)nc2s1	0	3	25	2	12	0	12	7	4	0	3	0	0	2	15	13	0	0	21	5
Cl.NC(=O)c1cccc(Nc2nccc(Nc3ccc(Oc4cccc(Cl)c4)c(Cl)c3)n2)c1 [GW659008]	14	0	22	99.7	0	0	33	37	0	0	8	4	0	0	33	0	26	0	0	15
COc1cc(Nc2nccc(N3CCC(NC(=O)Nc4cc(C)ccc4C)C3)n2)cc(OC)c1OC (centres unmarked) [GSK1379762]	0	0	7	99.8	0	5	51	42	0	0	9	37	0	25	4	23	0	0	52	13
CC(C)(C)c1ccc(C(=O)Nc2cn3cc(-c4cccnc4)ccc3n2)cc1	36	13	0	95.4	32	33	26	0	52	0	0	26	41	12	43	0	9	0	48	33
COc1cccc(NC(=O)NC2CCN(c3ccnc(Nc4ccc(F)cc4)n3)C2)c1 (centres unmarked) [GSK1379721]	22	0	26	86	0	8	14	0	0	0	23	0	0	0	0	0	6	0	28	0
O=C(Nc1n[nH]c2nc(-c3nccs3)c(Br)cc12)C1CC1 [SB-742251]	0	0	13	74	0	0	12	0	20	0	59	51	48	0	0	0	3	0	18	3
O=C(Nc1n[nH]c2nc(-c3nccs3)c(Br)cc12)C1CCCC1 [SB-742609]	0	0	30	39	0	0	44	5	0	0	31	31	39	9	12	0	0	0	27	3
O=C(Nc1ccc2c(c1)OCO2)NC1CCN(c2ccnc(Nc3ccc(F)cc3)n2)C1 (centres unmarked) [GSK1379724]	0	0	28	17	0	0	0	0	0	0	0	3	0	0	0	2	2	16	35	0
